# Compounds with a hit are over-represented: about 1.3% of the library has one in this group of screens.
# KCNH2 3.1 block: inhibitors of human KCNH2 3.1 potassium channel isoform. U2OS KCNH2 3.1, thallium flux FluxOr; hits give low values. activity change, % (tested at about 1.8 µM). actives 0.95% (n = 340,000). AID 720553;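 active = maximum activity change below -70%; inconclusive = maximum activity change from -70% to -50%; inactive = maximum activity change above -50%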;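 note: thallium influx rate constant from kinetic fluorescence after stimulation buffer; % is set by controls: 0 for no effect and ±100 for the full control effect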
#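 Normalized rate constant (relative to positive and negative DMSO controls) derived from a 2 min kinetic fluorescence read after stimulation; U2OS cells expressing the 3.1 isoform via virus at 1.77 x 10^8 /mL.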
# TRPV1 potentiator: human TRPV1 potentiation; Q8NER1; TRPV1-expressing cells, Fluo-8 calcium influx, capsaicin EC20 potentiation; potentiation, % at 8.33 µM; actives 0.02% (n = 320,000); in the data active = potentiation above about 80%; inconclusive = between about 30% and that limit; note: 0% is about no effect
#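 Cells expressing TRPV1 were dye-loaded with Fluo-8 and read kinetically: 10 s baseline, 3 min after compound (agonist portion), then 2 min after EC20 capsaicin (allosteric enhancer portion). Calcium-bound dye fluorescence at 480/520 nm.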
# TRPV1 agonist: activates the human vanilloid receptor TRPV1 | Q8NER1 | AID 540275 | actives 0.19% (n = 320,000) | activation, % at 8.33 µM | TRPV1-expressing cells, Fluo-8 calcium influx, agonist mode; in the data active = activation above about 80%; inconclusive = between about 30% and that limit; note: 0% is about no effect
#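 Cells expressing TRPV1 were dye-loaded with Fluo-8 and read kinetically: 10 s baseline, 3 min after compound (agonist portion), then 2 min after EC20 capsaicin (allosteric enhancer portion). Calcium-bound dye fluorescence at 480/520 nm.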
# KCNH2 WT inh: inhibitors of human wildtype KCNH2 potassium channel. U2OS, BacMam KCNH2, thallium flux FluxOr; hits give low values. actives 0.37% (n = 340,000). activity change, % at 1.84 µM;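 active = maximum activity change below -70%; inconclusive = maximum activity change between -70% and -50%; inactive = maximum activity change above -50%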; note: % is set by controls: 0 for no effect and ±100 for the full control effect
#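 U2OS cells were transduced with wild-type KCNH2 virus (2.03 x 10^8 / mL) for 4 h at room temperature, then cultured overnight at 37 C. Thallium flux was read with FluxOr dye. Rate constants were normalized to DMSO controls.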
# MBNL1 CUG block: inhibitors of human MBNL1 binding to CUG repeat RNA; Q9NR56; TR-FRET MBNL1-His/biotin-(CUG)12 binding, 665/545 ratio; Potency, µM (highest dose often 57.5 µM), for the others: at the top dose activity change, negative = inhibition, actives largely listed as inhibitors; actives 0.036% (n = 280,000); active = well fitted inhibition curve with a large enough effect in the signal ratio, with a control signal flat, not every such curve was filed as active; inconclusive = small, poorly fitted or top-dose-only effect, or effect the other way, or a change in a side signal; inactive = no such curve, though single readings can be large or run the other way; the % refers to the signal ratio; note: potency is the fitted concentration of half-maximal effect; % is set by controls: 0 for no effect and ±100 for the full control effect
# Target sequence (Q9NR56 whole entry, looked up): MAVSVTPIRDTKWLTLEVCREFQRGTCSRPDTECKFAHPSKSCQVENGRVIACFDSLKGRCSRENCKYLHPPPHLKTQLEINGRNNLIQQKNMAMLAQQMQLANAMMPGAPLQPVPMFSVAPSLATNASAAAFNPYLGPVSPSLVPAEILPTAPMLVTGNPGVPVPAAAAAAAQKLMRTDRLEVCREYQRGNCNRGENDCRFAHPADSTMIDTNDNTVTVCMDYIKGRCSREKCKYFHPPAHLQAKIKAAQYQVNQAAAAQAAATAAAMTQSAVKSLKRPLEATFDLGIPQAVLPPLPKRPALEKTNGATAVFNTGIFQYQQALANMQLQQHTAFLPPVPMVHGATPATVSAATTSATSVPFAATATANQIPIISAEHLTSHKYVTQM
#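 TR-FRET readout: Ex 340 nm, 665/545 nm emission ratio, normalized to buffer-only (basal) and MBNL1-(CUG)12 controls. Complex of MBNL1-His with Biotin-(CUG)12, compounds 92 nM–58 uM, incubated 60 min at room temperature.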
# * hit, by the source's call; ? = inconclusive; · = no result given; ! = a repeat was not active.
SMILES,KCNH2 3.1 block,TRPV1 potentiator,TRPV1 agonist,KCNH2 WT inh,MBNL1 CUG block
Cc1cccc2c1-c1sc(C(=O)Nc3ccccc3N3CCN(C)CC3)cc1CO2,-71.4*,24.4,10.1,-17.1,4.6%
COc1ccc(CN(C)CC(O)COC(c2ccccc2)c2ccccc2)c(OC)c1OC (configuration not stated),-86.4*,-3.7,3.2,?,-7.6%
Cc1ccc(OCC(=O)N2N=C(c3ccc(Cl)cc3)CC2c2ccco2)c([N+](=O)[O-])n1 (configuration not stated),-91.0*,-18.9,0.6,-72.4*,17.0%
C/C=C/C(=O)Nc1cccc(C2=NOC3(C2)C[C@@H](C(N)=O)N(C(=O)c2cc([N+](=O)[O-])cc([N+](=O)[O-])c2C)C3)c1 (some centres not stated),-84.3*,26.4,-2.9,2.6,?
COC(C(=O)NNS(=O)(=O)c1ccccc1[N+](=O)[O-])c1ccccc1 (configuration not stated),11.9,10.3,1.5,-95.6*,?
C[C@H](CO)N1C[C@H](C)[C@@H](CN(C)Cc2ccc3c(c2)OCO3)Oc2c(NC(=O)C3CCCCC3)cccc2C1=O,-96.2*,·,·,-3.6,·
CC(C)Sc1nc2c(cnn2-c2ccc(Cl)cc2)c(=O)[nH]1,-1.2,20.1,-3.0,-0.1,-6.1%
CCNC(=O)CSc1nnc(CN2CCCCCC2=O)n1-c1ccccn1,-0.5,-3.2,-0.6,-5.5,-1.8%
CCCSc1ccc(-c2nn(-c3ccccc3)cc2/C=C(/C#N)C(=O)N2CCOCC2)cc1,-9.1,21.7,101.0*,-3.1,·
c1ccc(CN(CC2=NCCN2)c2ccccc2)cc1,-19.2,6.0,2.7,7.9,-15.1%
COc1nc(NCCO)nc(Nc2ccccc2F)n1,-3.7,110.2*,-3.1,-6.6,-1.8%
Cc1ccc(C(=O)Nc2ccc3c(c2)C(=O)NC3=O)cc1,3.5,-27.6,?,28.1,8.9%
Cn1c(CCN2CCN(c3ccccn3)CC2)nc2cc(NC(=O)COc3ccc(Cl)cc3)ccc21,-73.9*,28.5,0.1,-16.9,-7.9%
Cc1ccc(NC(=O)C2CCCN(C(=O)c3ccc(Cl)cc3)C2)cc1C (configuration not stated),-121.7*,-15.8,?,-6.1,-7.2%
CCCCc1ncc(CN2CCC(n3nccc3NC(=O)c3ccccc3OC)CC2)[nH]1,-79.3*,0.7,1.3,-41.6,-4.6%
Cc1ccc(S(=O)(=O)N2CCN(Cc3ccccc3)CC2)cc1,-3.3,-12.6,11.7,-0.3,-0.7%
Cc1nc2c(sc(=S)n2Cc2ccco2)c(=O)n1CC(=O)Nc1ccc(F)cc1,-86.6*,-3.4,1.1,20.6,-2.4%
O=C1CCN(CCc2ccccc2)CCN1[C@H](CO)c1ccccc1,3.7,-13.2,-0.9,-4.9,-12.0%
CC(C)c1ccc([N+](=O)[O-])cc1S(=O)(=O)N1CCN(C)CC1,7.5,-15.4,0.6,12.9,9.8%
O=C(CN1CCN(C(=O)CNC(=O)c2ccc(-c3ccccc3)cc2)CC1)Nc1ccccc1Cl,-84.4*,·,·,14.6,·
CCCn1c(SCC(=O)NC2CCCC2)nnc1-c1cccnc1,10.3,1.3,-0.2,-21.0,-12.2%
CCOc1ccc(NC(=O)CN2C(=O)CSC2=O)cc1,-89.9*,24.4,-0.1,-18.4,-11.8%
CN(C)S(=O)(=O)Nc1cccc(Br)c1,-1.4,3.6,1.7,-126.3*,-14.1%
CC(Nc1ccc(Br)cn1)c1cc(Cl)ccc1O (configuration not stated),-72.1*,14.6,0.8,-31.3,-9.0%
Cc1ccc(C(=O)N/C(=C\c2ccc(-c3ccc(Br)cc3)o2)C(=O)NCCCN(C)C)cc1,-4.0,11.3,10.4,-80.3*,14.3%
SMILES,KCNH2 3.1 block,TRPV1 potentiator,TRPV1 agonist,KCNH2 WT inh,MBNL1 CUG block
COc1ccccc1Nc1nc(N)nc(CN2CCC(Cc3ccccc3)CC2)n1,-104.0*,?,13.0,-155.2*,5.7%
CCN(C(=O)COC(=O)/C=C/c1nc2ccccc2s1)c1c(N)n(Cc2ccccc2)c(=O)[nH]c1=O,5.5,·,·,-1.6,·
CCOC(CNC(=O)CN1C(=O)COc2ccc(S(=O)(=O)N3CCCC3)cc21)OCC,5.8,2.3,-1.2,-5.5,6.5%
COc1ccccc1Nc1nc(N)nc(CN2CCC(C)CC2)n1,-26.6,-7.2,-3.4,52.4,1.6%
CCOC(=O)c1ccc(NC(=O)/C=C/c2cccs2)cc1,-13.8,2.1,83.8*,-10.7,16.3%
O=c1cc(CSc2nnnn2-c2ccccc2)nc2sccn12,-72.2*,10.9,-0.8,-5.7,2.9%
COc1ccc(-c2nc(S(=O)(=O)c3ccccc3)c(NCCCN3CCOCC3)o2)cc1,-8.2,·,·,-2.7,·
Cn1cc(/C=C(\NC(=O)c2ccccc2)C(=O)NCCCn2ccnc2)c2ccccc21,-4.6,·,·,0.0,·
CCn1c(=O)c(C(=O)CN(C)Cc2ccc(F)cc2)c(N)n(Cc2ccccc2)c1=O,-84.3*,0.5,-0.2,-10.1,·
COc1ccc(/C=N/NC(=O)c2cccnc2)cc1CN1CCCc2ccccc21,3.3,-4.7,?,-4.3,15.9%
CCCC(C)Sc1nc2c([nH]1)c(=S)n(C)c(=O)n2C (configuration not stated),-15.0,·,·,-157.2*,·
COc1ccccc1C(=O)Nc1ccnn1C1CCN(Cc2cn(C)c3ccccc23)CC1,-76.8*,0.5,2.6,-26.1,-6.7%
CCCc1c(C)[nH]c2ccc(C(=O)O)cc2c1=S,4.1,?,-6.8,-82.1*,8.4%
O=C1CCC(C(=O)N2CCCCCC2)CN1CCc1ccc(Cl)cc1 (configuration not stated),3.5,5.9,0.7,-6.5,-0.4%
Cc1ccc(N(CC2=NCCN2)c2cccc(O)c2)cc1,-79.7*!,-4.1,-2.6,-30.7,5.1%
COc1ccc(CN2CCc3c([nH]c4ccccc34)C2)cc1Br,-10.8,1.8,0.3,16.4,7.4%
O=c1c(Cc2c(F)cccc2Cl)c(O)ccn1CCc1ccccn1,-92.4*,14.2,1.1,-4.4,-7.6%
Cc1ccc(S(=O)(=O)NNC(=O)CCC(=O)Nc2ccccc2Cl)cc1,14.2,-1.3,1.1,14.7,-4.2%
Cc1cn2c(-c3cccnc3)nnc2s1,-76.5*,7.7,-2.8,4.5,4.1%
O=Cc1cc([N+](=O)[O-])ccc1N1CCN(Cc2ccc3c(c2)OCO3)CC1,-86.4*,10.7,2.2,?,?
C=CCOc1ccccc1CN(C(=O)CCl)c1ccc2c(c1)OCO2,-4.8,-10.1,0.3,0.5,-0.8%
COc1ccc(-c2cc(-c3nc4ccccn4c3NCc3ccccc3)ccc2OC)cc1,-101.4*,·,·,-99.1*,·
O=C(NCCc1nc2ccccc2[nH]1)/C(=C/c1ccc2c(c1)OCO2)NC(=O)c1ccccc1Cl,-76.8*,-7.2,23.8,?,9.2%
OCCOCCNc1ncnc2nc[nH]c12,-207.2*,-7.2,-0.6,-4.4,-10.6%
